# Source: PubChem BioAssay AID547 (Emory University Molecular Libraries Screening Center, 2006)
# The whole screen tested about 1,300 compounds, of which about 10 (0.8%) were called active. This excerpt belongs to a sample that is enriched for actives. Values without a mark were called inactive. No rule for the calls is given here.
# Molecular target: Chaperone protein DnaK (Escherichia coli (strain K12)) (UniProt P0A6Y8)
# Assay: E. coli DnaK chaperone inhibitors, primary screen, luminescence, E. coli K12 (AID 547);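 also: tested at 10 µM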
# Settings: DnaK chaperone assay, luminescence read-out; stronger effect = lower value
row,SMILES,luminescence
1,CCCn1c(=O)c2[nH]c(-c3ccc(OCC(=O)Nc4ccc(C#N)cc4)cc3)nc2n(CCC)c1=O,2.3e+06 cps
2,C[C@H]1CC2C3CCC4=CC(=O)C=C[C@]4(C)[C@@]3(Cl)[C@@H](O)C[C@]2(C)[C@@]1(O)C(=O)CO (stereo not given in full),2.6e+06 cps
3,[N-]=[N+]=Nc1ccc(C(=O)CSC[C@H](NC(=O)CC[C@H](N)C(=O)O)C(=O)NCC(=O)O)cc1,1.6e+06 cps (active)
4,NCCCCCC(=O)O,2.3e+06 cps
5,NCC(O)c1ccc(O)c(O)c1 (stereo not given),2.7e+06 cps
6,O=c1onc2cnc3ccccc3n12,2.2e+06 cps
7,COc1ccccc1N1CCN(CCCCNC(=O)c2ccc3ccccc3c2)CC1,2.7e+06 cps
8,CCOC(=O)C1=C[C@]2(CC)CCCN3CCc4c(n1c1ccccc41)[C@@H]32,2.3e+06 cps
9,c1ccc(-c2ccccn2)nc1,2.6e+06 cps
10,Cc1ccc(C(=O)O[C@H](C(=O)O)[C@H](OC(=O)c2ccc(C)cc2)C(=O)O)cc1 (tested in a mixture with another compound),2.5e+06 cps
11,CCc1cccc(N(C)C(N)=Nc2cccc3ccccc23)c1,2.4e+06 cps
12,CNC[C@H](O)c1cccc(O)c1,2.3e+06 cps
13,CNCCNS(=O)(=O)c1cccc2cnccc12,2.6e+06 cps
14,CCCCCCCCCCC/C=C\C(C)(C)/C=C\CCCC(=O)O,2.3e+06 cps
15,O=c1ccc2c(OCCCCc3ccccc3)c3ccoc3cc2o1,2.8e+06 cps
16,O=C(Nc1ccccc1)c1cc([N+](=O)[O-])ccc1Cl,2.6e+06 cps
17,CC(N)=NCCC[C@H](N)C(=O)O,2.6e+06 cps
18,Cc1nc2n(c(=O)c1CCN1CCC(c3noc4cc(F)ccc34)CC1)CCCC2,2.6e+06 cps
19,NCCCCCCNS(=O)(=O)c1cccc2c(Cl)cccc12,2.8e+06 cps
20,O=C(Nc1ccc([N+](=O)[O-])cc1Cl)c1cc(Cl)ccc1O,1.7e+06 cps (active)
21,O=C(c1ccc(F)cc1)C1CCN(CCn2c(=O)[nH]c3ccccc3c2=O)CC1,1.7e+06 cps (active)
22,CC[N+](C)(C)Cc1ccccc1Br,2.5e+06 cps
23,Clc1ccc2c(c1)C(N1CCNCC1)=Nc1ccccc1O2,3.1e+06 cps
24,O=C(O)CC1CCCc2ccccc2C1O (stereo not given),2.7e+06 cps
25,Fc1ccc(C(OCCCc2cnc[nH]2)c2ccc(F)cc2)cc1,2.6e+06 cps
26,COc1ccccc1N1CCN(CCN2C(=O)CC3(CCCC3)CC2=O)CC1,3.1e+06 cps
27,COc1cc2c(cc1OC)-c1cc(=Nc3c(C)cc(C)cc3C)n(C)c(=O)n1CC2,2.5e+06 cps

row,SMILES,luminescence
1,NC[C@@H]1O[C@H](C23CC4CC(CC(C4)C2)C3)Cc2c1ccc(O)c2O,3e+06 cps
2,CCCCC1C(=O)N(c2ccccc2)N(c2ccccc2)C1=O,2.6e+06 cps
3,O=C(O)CNC(=O)C(CS)Cc1ccccc1 (stereo not given),2.3e+06 cps
4,CCN(CC)CCCC(C)Nc1c2ccc(Cl)cc2nc2ccc(OC)cc12 (stereo not given),2.3e+06 cps
5,Cn1c(=O)c2c(nc(/C=C/c3cccc(Cl)c3)n2C)n(C)c1=O,2.6e+06 cps
6,Cc1nc2ccccn2c(=O)c1CCN1CCC(C(=O)c2ccc(F)cc2)CC1,2.5e+06 cps
7,O=C(O)c1cc(=O)cc(C(=O)O)[nH]1,2.7e+06 cps
8,Nn1nnc2ccccc21,2.9e+06 cps
9,CC1(C)C(=O)N(CCN2CCC(C(=O)c3ccc(F)cc3)CC2)c2ccccc21,2.6e+06 cps
10,COc1cc([C@@H]2c3cc4c(cc3[C@H](O)C3COC(=O)[C@@H]32)OCO4)cc(OC)c1OC (stereo not given in full),2.6e+06 cps
11,CC(C)NC[C@@H](O)c1ccc(O)c(O)c1,2.5e+06 cps
12,N#C/C(=C\c1c[nH]c2ccccc12)C(=O)c1ccc(O)c(O)c1,2.2e+06 cps
13,CCn1c(=O)c2[nH]c(-c3ccccc3)nc2n(CC)c1=O,2.8e+06 cps
14,CN/C(=C\[N+](=O)[O-])NCCSCc1ccc(CN(C)C)o1,2.6e+06 cps
15,O=C(O)c1cc2cc(F)ccc2[nH]1,2.1e+06 cps
16,Nc1c(S(=O)(=O)O)cc(Nc2ccc(Nc3nc(Cl)nc(Nc4ccc(S(=O)(=O)O)cc4)n3)c(S(=O)(=O)O)c2)c2c1C(=O)c1ccccc1C2=O,1.6e+06 cps (active)
17,Oc1ccc(O)cc1,2.9e+06 cps
18,Cc1cn([C@H]2C[C@@H](N=[N+]=[N-])[C@@H](CO)O2)c(=O)[nH]c1=O,2.8e+06 cps
19,CC(N)(Cc1ccc(O)c(O)c1)C(=O)O (stereo not given),2.3e+06 cps
20,CC(COc1ccc(/C=C/c2ccccc2)cc1)[N+](C)(C)C (stereo not given),2.1e+06 cps
21,Nc1nc(SCc2ccc([N+](=O)[O-])cc2)c2ncn([C@@H]3O[C@H](CO)[C@H](O)C3O)c2n1 (stereo not given in full),2.7e+06 cps
22,OCCN1CCN(CCCN2c3ccccc3Sc3ccc(C(F)(F)F)cc32)CC1,2.6e+06 cps
23,Nc1ccc(CCNc2ncnc3c2ncn3C2OC(CO)C(O)C2O)cc1 (stereo not given),2.9e+06 cps
24,C[N+](C)(C)CCOC(N)=O,2.6e+06 cps
25,CN(C)CCC(c1ccc(Cl)cc1)c1ccccn1 (stereo not given),2.6e+06 cps
26,Brc1ccc([C@H]2CN3CCSC3=N2)cc1,2.2e+06 cps
27,N[C@@H](CC(=O)O)C(=O)O,2.4e+06 cps

row,SMILES,luminescence
1,CC(=O)N[C@@H](Cc1c[nH]c2ccccc12)C(=O)OCc1cc(C(F)(F)F)cc(C(F)(F)F)c1,2.8e+06 cps
2,CN1Cc2c(N)cccc2C(c2ccccc2)C1 (stereo not given),2.2e+06 cps
3,CCC(NC(C)C)C(O)c1ccc(O)c(O)c1 (stereo not given),2.2e+06 cps
4,CCSC(N)=Nc1ccc(C(F)(F)F)cc1,2.3e+06 cps
5,CC1(C)CCC=[N+]1[O-],2.6e+06 cps
6,N#Cc1cc2nc(O)c(O)nc2cc1[N+](=O)[O-],2.8e+06 cps
7,N[C@@H](Cc1cnc[nH]1)C(=O)O,2.9e+06 cps
8,CC(=O)NCCc1ccc(O)c(O)c1,2.8e+06 cps
9,CNC(=O)[C@H]1O[C@@H](n2cnc3c(NCc4ccc(N)cc4)ncnc32)C(O)[C@H]1O (stereo not given in full),2.7e+06 cps
10,CN1[C@@H](CC(=O)c2ccccc2)CCC[C@H]1C[C@H](O)c1ccccc1,2.6e+06 cps
11,O=C1C2C=CC=CC2=NC(=S)N1CCN1CCC(=C(c2ccc(F)cc2)c2ccc(F)cc2)CC1 (stereo not given),2.9e+06 cps
12,Cc1cn([C@H]2C=C[C@@H](CO)O2)c(=O)[nH]c1=O,2.9e+06 cps
13,CCCCS(=N)(=O)CCC(N)C(=O)O (stereo not given),1.9e+06 cps
14,O=C(O)c1cc(=O)c2ccc(Cl)cc2[nH]1,2.8e+06 cps
15,CC(C)(C)NCC(O)COc1nsnc1N1CCOCC1 (stereo not given),2.3e+06 cps
16,CCCC1O[C@@H]2C[C@H]3[C@@H]4CCC5=CC(=O)C=C[C@]5(C)[C@H]4[C@@H](O)C[C@]3(C)[C@]2(C(=O)CO)O1 (stereo not given in full),2.4e+06 cps
17,CCCCCCCC/C=C\CCCCCCCC(=O)NCCc1ccc(O)c(O)c1,1.5e+06 cps (active)
18,C[C@H](Cc1ccc(O)c(O)c1)[C@@H](C)Cc1ccc(O)c(O)c1,2e+06 cps
19,N[C@@H](CCC(=O)N[C@H](CSN=O)C(=O)NCC(=O)O)C(=O)O,2.5e+06 cps
20,Nc1ncnc2c1nc(Sc1ccc(Cl)cc1)n2C1OC2COP(=O)(O)O[C@@H]2[C@@H]1O (stereo not given in full),2.7e+06 cps
21,CN=C(NC#N)Nc1ccc(C2=NNC(=O)CC2C)cc1 (stereo not given),2.6e+06 cps
22,CC(C)NCC(O)c1ccc(NS(C)(=O)=O)cc1 (stereo not given),2.3e+06 cps
23,O=C1NC(O)=NC1(c1ccccc1)c1ccccc1,2.6e+06 cps
24,CC(C)(C)NCC(O)c1cc(O)cc(O)c1 (stereo not given),2.3e+06 cps
25,O=S(=O)(NCCNC/C=C/c1ccc(Br)cc1)c1cccc2cnccc12,2.4e+06 cps
26,NC(=O)CC[C@H](N)C(=O)O,2.9e+06 cps
